Shown are actives, neighbours in structure and some others; about 18% of the full set was active somewhere.
TDP1 cell CPT: qHTS for Inhibitors of human tyrosyl-DNA phosphodiesterase 1 (TDP1): qHTS in cells in presence of CPT. chicken DT40 Tdp1-/-;hTDP1 cells + 20 nM CPT, ATP luminescence, 48 h. Potency, µM (highest dose often 46.2 µM), inactives show top-dose activity change, negative = growth inhibition, usual class: inhibitors. 420,000 compounds, 12% hits; also: potency is read from the fitted curve at half-maximal effect; nearly all actives have a fitted effect of over 55% in size
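Chicken DT40 Tdp1-/- cells complemented with human TDP1, 400 cells/well, exposed to compounds plus 20 nM camptothecin for at least 48 h at 37 C; viability read as ATP content by CellTiter-Glo luminescence.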
LDHA block: qHTS assay for inhibitors of human lactate dehydrogenase | purified LDHA, NADH/diaphorase-resazurin fluorescence; stronger effect = lower value | activity change, % (values are at about 110 or 230 µM) | 480,000 compounds, 0.15% hits; in the data active = activity change below about -30%; inconclusive = mostly about -25% to -30%;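 also: plate controls were DMSO wells for no effect and wells without enzyme for full effect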
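Human LDH5 at 2 nM final in Tris HCl pH 7.4 with 0.06 mM NADH and 0.2 mM pyruvate, reacted 5 minutes at room temperature. Remaining NADH coupled via diaphorase/resazurin; resorufin fluorescence read at 0 and 20 minutes, normalized to enzyme-free and DMSO wells.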
TDP1 cell noCPT: qHTS for Inhibitors of human tyrosyl-DNA phosphodiesterase 1 (TDP1): qHTS in cells in absence of CPT. DT40 Tdp1-/- hTDP1 cells, no CPT, ATP luminescence, 48 h. Potency, µM (titrated, usually from 46.2 µM), without a hit: at the top dose activity change, negative = growth inhibition, most hits filed as inhibitors. AID 686978, 2013. 420,000 compounds, 15% hits; also: potency is read from the fitted curve at half-maximal effect; nearly all actives have a fitted effect of over 55% in size
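Growth of hTDP1-complemented DT40 Tdp1-knockout cells is measured by ATP luminescence after at least 48 hr compound exposure at 37 °C, with DMSO substituting for the 20 nM CPT used in the parallel screen.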
VP16 counter: VP16 counterscreen qHTS for inhibitors of ROR gamma transcriptional activity; Drosophila S2 Gal4-VP16 UAS-luciferase, luminescence, 20 h; Potency, µM (titrated, usually from 53.6 µM), for the others: at the top dose activity, negative = inhibition, actives largely listed as inhibitors; 310,000 compounds, 3.5% hits; AID 2546, 2010;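 also: Gal4-VP16 expression switched on by copper sulfate through the metallothionein promoter; potency is read from the fitted curve at half-maximal effect; nearly all actives have a fitted effect of over 50% in size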
RORgamma inh: qHTS for inhibitors of ROR gamma transcriptional activity; Drosophila S2 Gal4-RORgamma UAS-luciferase reporter, 20 h; Potency, µM (highest dose often 53.6 µM), for the others: at the top dose activity change, negative = inhibition, actives largely listed as inhibitors; AID 2551, 2010; 310,000 compounds, 5.4% hits; also: potency is read from the fitted curve at half-maximal effect; nearly all actives have a fitted effect of over 60% in size
Target sequence (P51450 whole entry, looked up, the tested form may be a part): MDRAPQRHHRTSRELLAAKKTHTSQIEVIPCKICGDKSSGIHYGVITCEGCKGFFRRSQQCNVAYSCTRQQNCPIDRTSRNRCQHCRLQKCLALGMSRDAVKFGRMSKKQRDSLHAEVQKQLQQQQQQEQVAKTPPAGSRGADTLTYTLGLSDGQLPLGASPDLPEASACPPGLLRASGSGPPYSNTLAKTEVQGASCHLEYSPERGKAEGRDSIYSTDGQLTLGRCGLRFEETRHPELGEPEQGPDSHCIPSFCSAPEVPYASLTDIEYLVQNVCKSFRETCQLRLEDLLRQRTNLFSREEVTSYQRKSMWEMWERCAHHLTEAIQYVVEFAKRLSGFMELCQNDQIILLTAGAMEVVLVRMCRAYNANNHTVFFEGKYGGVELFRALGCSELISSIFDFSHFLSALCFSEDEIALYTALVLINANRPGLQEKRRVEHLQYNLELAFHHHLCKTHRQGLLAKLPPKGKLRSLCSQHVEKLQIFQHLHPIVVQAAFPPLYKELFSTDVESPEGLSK
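In this cell-based reporter format, copper sulfate (700 uM final) drives Gal4–ROR gamma fusion expression from a metallothionein promoter in Drosophila Schneider cells; compounds preincubated 1 hr, reporter read after 20 hr at ambient temperature.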
IL-1B inflam inh: qHTS for Inhibitors of Inflammasome Signaling: IL-1-beta AlphaLISA Primary Screen. THP-1 LPS/ATP IL-1B secretion, AlphaLISA, 16 h; stronger effect = lower value. activity change, % at 57.5 µM. 360,000 compounds, 4.7% hits. AID 743279, 2014; in the data active = activity change below about -50%; inconclusive = mostly about -30% to -49%
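Secreted IL-1B measured by AlphaLISA bead assay after 16 h compound exposure of THP-1 cells; compounds (final up to 57.5 uM) added 1 h before LPS (250 ng/mL) and ATP (1.25 mM) stimulation; lower signal means less secretion.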
Numbers without * were called inactive; ? = inconclusive; / = no result shown; [ ] = dose if it differs, or a comment. Unless noted, calls follow the shape of the dose curve; as a rule, active = well fitted curve in the direction sought with a large enough effect; inconclusive = small, poorly fitted or top-dose-only effect, or another doubt; inactive = no such curve, though single readings can be large; an effect the other way counts as inactive or inconclusive. Unless noted, % is scaled to controls: 0 for no effect and ±100 for the full control effect.

SMILES	TDP1 cell CPT	LDHA block	TDP1 cell noCPT	VP16 counter	RORgamma inh	IL-1B inflam inh
Cc1cccc(NC(=O)CN2CCN(C(=O)NCc3ccccc3CN(C)C)CC2)c1C	/	0	/	/	/	/
Cn1nc(C(=O)Nc2ccc(F)cc2F)c2ccccc2c1=O	/	11	/	/	/	/
COc1ccc(C)cc1NCC(=O)Nc1ccc(C(C)(C)C)cc1	?	-1	?	2%	?	0
Cc1[nH]c(-c2ccccn2)nc(=S)c1Cl	10µM*	1	?	?	10µM*	/
O=C(NC1CCCCCC1)C(=S)N1CCOCC1	?	-11	16µM*	-3%	12%	-7
CCCCn1nnnc1C1(C)CCC(=O)N1CCCn1ccnc1 (stereo unspecified)	21µM*	10	16µM*	/	/	-7
Cn1cnc2c1c(=O)n(CCCN1CCC(C(N)=O)CC1)c(=O)n2C	/	9	/	/	/	/
CN1CCN(S(=O)(=O)c2ccc(N3CCN(S(=O)(=O)/C=C/c4ccccc4)CC3)nc2)CC1	18µM*	-11	?	-19%	-19%	-8
COc1cc(C2CC(=O)c3c([nH]c(C(=O)OC4CCCCC4)c3C)C2)cc(OC)c1OC (stereo unspecified)	1.8µM*	4	2.1µM*	/	/	/
Cc1cc(-c2nc3cc(F)ccc3s2)ccc1N	-17%	2	-6%	/	/	-76*
O=C(/C=C/c1c(F)cccc1Cl)N1CCc2ccccc2C1	?	-1	?	2%	0.4µM*	-63*
O=C(NCCN1C(=O)S/C(=C\c2ccc(OC(F)F)cc2)C1=O)c1cnccn1	1.8µM*	-21	2.1µM*	-17%	-5%	?
COc1cc(/C=C/C(=O)c2cccc(O)c2)cc(Cl)c1O	/	-3	/	/	/	/
Cn1cc(C(=O)c2ccc(Cl)cc2Cl)cc1C(=O)N/N=C(\N)COc1ccccc1	?	-6	?	1.6µM*	0.71µM*	0
COc1ccccc1/C=C/CN1CCCC(CO)(CCc2ccccc2)C1 (stereo unspecified)	21µM*	-2	?	-8%	-9%	-94*
CCOC(=O)C1(CCOc2ccccc2)CCN(Cc2cccc(OC)c2O)CC1	?	2	?	-15%	-10%	-85*
CC(C)(C)c1nnc(Nc2ccc(Br)cc2)[nH]c1=O	/	-19	/	/	/	/
CC(C)(C)C1=CC(=Cc2cc(C(C)(C)C)c(O)c(C(C)(C)C)c2)C=C(C(C)(C)C)C1=O	/	59	/	/	/	/
Cc1cc(F)ccc1NC(=O)c1cc(S(=O)(=O)N2CCc3ccccc32)cn1C	?	-7	26µM*	-14%	8%	-9
Cc1ccc(NC(=O)CN(C)C(=O)Cc2ccc(Cl)cc2Cl)cc1	2%	1	-24%	8%	5%	-27
COc1ccc(NC(=O)C(c2ccc(OC)cc2)N(Cc2ccco2)C(=O)Cc2cccs2)cc1 (stereo unspecified)	/	3	/	/	/	/
CC(C)(C)c1ccc(NC(=O)CN2CCC(N3CCCC3)C2)cc1 (stereo unspecified)	/	-5	/	/	/	/
COc1ccc(CC(N)c2csc(Nc3cccc(OC)n3)n2)cc1 (stereo unspecified)	15µM*	-4	13µM*	/	/	0
CCOc1ccccc1CNC(=O)CCc1c(C)nn(-c2ccc(N3CCCC3)nn2)c1C	?	-12	21µM*	/	/	/
CCC(C)c1ccc(NC(=S)NCCn2cc(Cl)cn2)cc1 (stereo unspecified)	?	-6	21µM*	10µM*	3.2µM*	?
SMILES	TDP1 cell CPT	LDHA block	TDP1 cell noCPT	VP16 counter	RORgamma inh	IL-1B inflam inh
CN(C)S(=O)(=O)c1cccc(N=C2SCCN2Cc2ccccc2)c1	?	-6	21µM*	?	27%	-9
Cc1cc(C)n(CC(=O)n2nc(C)cc2C)n1	1%	-9	-29%	5%	0.32µM*	28
CC(=O)c1ccc(N2CCN(C(=O)C3CCCN(c4ncnc5c4nc4n5CCCCC4)C3)CC2)cc1 (stereo unspecified)	15µM*	-1	15µM*	-13%	7%	0
Cc1ccccc1C(=O)Nc1ccc2oc(-c3ccccc3)cc(=O)c2c1	/	4	/	/	/	/
COc1cccc(NC(=O)CSc2ncc3c(n2)-c2ccc(Cl)cc2N(C)S3(=O)=O)c1	-16%	-1	-30%	/	/	/
COc1cc2c(cc1OC)C(c1ccccc1C)CC(=O)N2 (stereo unspecified)	0%	-1	-29%	-6%	-25%	33
O=C(c1ccccc1)C1CCN(C(=O)/C=C/c2ccc(F)cc2)CC1	/	3	/	/	/	/
CCOc1ccccc1NC(C)C(=O)N(C)Cc1cccc(F)c1 (stereo unspecified)	/	2	/	/	/	/
O=C(COC(=O)c1cc2c(s1)CCC2)NC(=O)NC1CCCC1	/	6	/	/	/	/
Fc1cccc(Cl)c1/C=N/Nc1c(Cl)cc(Cl)cc1Cl	/	-6	/	/	/	/
Cc1ccc(OC(C)C(=O)N2CCCc3ccccc32)cc1 (stereo unspecified)	?	-1	26µM*	11%	20%	-8
CCNC(=O)C1(C)CCCN(Cc2csc(-c3ccc(Cl)cc3)n2)C1 (stereo unspecified)	-109%	-11	-103%	/	/	0
O=C(COc1ccccc1)Nc1ccc2nc(SCCOc3ccccc3)sc2c1	-23%	1	?	/	/	/
O=C(N/N=C/C(Br)=C\c1ccccc1)c1cccs1	15µM*	1	13µM*	3%	-35%	/
Cc1ccc(NC(=O)NCC2CCN(Cc3cccc(Cl)c3)CC2)c(Cl)c1	?	-1	-30%	-6%	-13%	-51*
Cc1ccc(NCCC(=O)c2cccs2)cc1C	4.6µM*	-5	5.8µM*	-6%	?	-22
Cc1ccc(S(=O)(=O)Cc2ccc(C(=O)N3CCCCCC3)o2)cc1	?	-13	-27%	21%	15%	-14
CCCCn1c(/C=C/c2ccco2)nc2ccccc21	18µM*	3	?	?	13µM*	0

Bioassay records: PubChem, National Center for Advancing Translational Sciences (NCATS)
